Inconclusive results are not listed. The source made the active and inactive calls. The calls were made as follows, unless noted: active = hit-call score of the fitted dose curve at least 0.9, where 1 is the maximum; inactive = score below 0.9.
How the values were obtained:
[1] = target: Oxysterols receptor LXR-beta (Homo sapiens) (UniProt P55055); experiment: ATG_LXRb_TRANS: Attagene TRANS-FACTORIAL HepG2 Assay for human Liver X Receptor beta (LXRb) (AID 2282981; active = hit-call score of the fitted dose curve at least 0.9, where 1 is the maximum); conditions: HepG2 Attagene TRANS GAL4-LXRb reporter, mRNA
How it was run: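 Multiplexed reporter assay, HepG2, 24 h dosing. Fluorescence of labelled RT-PCR products after capillary electrophoresis gives transcript level; positive fitting direction relative to DMSO.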

[2] = target: Hepatocyte nuclear factor 4-alpha (Homo sapiens) (UniProt P41235); experiment: ATG_HNF4a_TRANS: Attagene TRANS-FACTORIAL HepG2 Assay for human Hepatocyte Nuclear Factor 4 alpha (HNF4a) (AID 2282982; active = hit-call score of the fitted dose curve at least 0.9, where 1 is the maximum); conditions: HepG2 HNF4a transactivation reporter, mRNA readout
How it was run: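 Endpoint reflects transcriptional activation of a GAL4-UAS reporter by an HNF4a-GAL4 chimera in transfected HepG2 cells, 24 h post-dosing. Fluorescence from RT-PCR products separated by capillary electrophoresis; DMSO baseline.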

[3] = ATG_M_06_TRANS: Attagene TRANS-FACTORIAL HepG2 Assay for M06 Transcription Factor (Internal Marker) (AID 2282983; active = hit-call score of the fitted dose curve at least 0.9, where 1 is the maximum); conditions: HepG2 Attagene TRANS M06 internal marker reporter
How it was run: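 Human liver HepG2 cells bearing transiently transfected chimeric NR-GAL4 reporter units were treated with chemicals for 24 h. Total RNA was reverse-transcribed, reporter sequences amplified and labelled, then quantified by capillary electrophoresis. Activity was fitted upward relative to DMSO.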

[4] = target: Nuclear receptor subfamily 4 group A member 2 (Homo sapiens) (UniProt P43354); experiment: ATG_NURR1_TRANS: Attagene TRANS-FACTORIAL HepG2 Assay for human Nuclear Receptor Related Protein 1 (NURR1) (AID 2282985; active = hit-call score of the fitted dose curve at least 0.9, where 1 is the maximum); conditions: HepG2 Attagene TRANS reporter, mRNA readout
How it was run: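 Endpoint: reporter mRNA increase relative to DMSO. HepG2 cells transfected with reporter units, treated 24 h; RNA processed by RT-PCR, labelling, HpaI digestion and capillary electrophoresis.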

[5] = target: Transcriptional activator Myb (Homo sapiens) (UniProt P10242); experiment: ATG_Myb_CIS: Attagene CIS-FACTORIAL HepG2 Assay for human Myeloblastosis (Myb) Proto-Oncogene Transcription Factor (AID 2282986); conditions: HepG2 Attagene CIS-FACTORIAL Myb reporter transcription; actives raise or lower the signal
How it was run: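 Transiently transfected HepG2 cells, treated 24 h. Reporter mRNA quantified by RT-PCR/capillary electrophoresis; bidirectional fit relative to DMSO.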

[6] = target: Nuclear respiratory factor 1 (Homo sapiens) (UniProt Q16656); experiment: ATG_NRF1_CIS: Attagene CIS-FACTORIAL HepG2 Assay for human Nuclear Respiratory Factor 1 (NRF1) Orphan Gene (AID 2282987); conditions: HepG2 NRF1 cis-element reporter, Attagene multiplex; actives raise or lower the signal
How it was run: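 Cells (HepG2, transient MRTU transfection) are exposed to compound for 24 h, then RNA isolated and reporter mRNA amplified and fluorescently labelled. Fragments are separated by capillary electrophoresis; signal change is fitted bidirectionally relative to DMSO.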

[7] = ATG_NFI_CIS: Attagene CIS-FACTORIAL HepG2 Assay for human Nuclear Factor I (NFI) (AID 2282989); conditions: HepG2 cis-regulatory reporter, NFI response element transcription; actives raise or lower the signal
How it was run: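 Read-out: reporter mRNA via RT-PCR plus capillary electrophoresis with fluorescence detection. Transiently transfected HepG2 (endogenous TF activity on cis promoters), 24 h compound exposure; gain or loss of signal fitted against DMSO.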

[8] = target: Myc proto-oncogene protein (Homo sapiens) (UniProt P01106); experiment: ATG_Myc_CIS: Attagene CIS-FACTORIAL HepG2 Assay for human Myelocytomatosis (Myc) Proto-Oncogene Transcription Factor (AID 2282990); conditions: HepG2, Attagene cis-reporter transcription factor activity; actives raise or lower the signal
How it was run: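 Fluorescence intensity of reporter-specific cDNA fragments, separated by capillary electrophoresis, gives the signal. Transfected HepG2 cells carrying cis-promoter reporter constructs are incubated with compound for 24 h; DMSO serves as baseline.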

[9] = ATG_NF_kB_CIS: Attagene CIS-FACTORIAL HepG2 Assay for human Nuclear Factor Kappa B (NF-kB) (AID 2282991); conditions: HepG2 Attagene cis-factorial NF-kB reporter mRNA; actives raise or lower the signal
How it was run: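 Measures mRNA induction of an NF-kB-responsive cis-element reporter in HepG2 cells transfected with multiple reporter units, sampled 24 h post-dosing; quantified by fluorescence after RT-PCR and capillary electrophoresis, fitted for activation or inhibition against DMSO.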

[10] = ATG_M_32_TRANS: Attagene TRANS-FACTORIAL HepG2 Assay for M32 Transcription Factor (Internal Marker) (AID 2282984; active = hit-call score of the fitted dose curve at least 0.9, where 1 is the maximum;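 also: transcript level of a background control reporter unit measured by RT-PCR and capillary electrophoresis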); conditions: HepG2 Attagene TRANS M32 internal marker reporter
How it was run: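 Internal-marker readout from a multiplexed transcription reporter panel. HepG2 cells were transfected with GAL4-UAS reporter units, treated 24 hours, and reporter transcript levels determined by fluorescence after RT-PCR and capillary separation.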

Measured: AC50

Oxysterols receptor LXR-beta (Homo sapiens), sequence (P55055 whole entry, looked up, the tested form may be a part): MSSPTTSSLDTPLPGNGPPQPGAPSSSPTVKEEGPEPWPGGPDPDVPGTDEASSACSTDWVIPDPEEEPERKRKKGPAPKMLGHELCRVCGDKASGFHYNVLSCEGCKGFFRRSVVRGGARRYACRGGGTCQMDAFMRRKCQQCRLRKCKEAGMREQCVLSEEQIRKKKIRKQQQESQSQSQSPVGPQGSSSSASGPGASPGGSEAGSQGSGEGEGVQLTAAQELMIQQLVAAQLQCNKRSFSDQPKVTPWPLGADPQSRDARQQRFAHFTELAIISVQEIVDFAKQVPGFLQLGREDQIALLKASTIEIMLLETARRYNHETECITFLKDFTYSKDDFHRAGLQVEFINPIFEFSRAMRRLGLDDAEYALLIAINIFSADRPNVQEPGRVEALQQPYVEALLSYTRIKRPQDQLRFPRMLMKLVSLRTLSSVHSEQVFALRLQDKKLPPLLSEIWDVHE
Hepatocyte nuclear factor 4-alpha (Homo sapiens), sequence (P41235 whole entry, looked up, the tested form may be a part): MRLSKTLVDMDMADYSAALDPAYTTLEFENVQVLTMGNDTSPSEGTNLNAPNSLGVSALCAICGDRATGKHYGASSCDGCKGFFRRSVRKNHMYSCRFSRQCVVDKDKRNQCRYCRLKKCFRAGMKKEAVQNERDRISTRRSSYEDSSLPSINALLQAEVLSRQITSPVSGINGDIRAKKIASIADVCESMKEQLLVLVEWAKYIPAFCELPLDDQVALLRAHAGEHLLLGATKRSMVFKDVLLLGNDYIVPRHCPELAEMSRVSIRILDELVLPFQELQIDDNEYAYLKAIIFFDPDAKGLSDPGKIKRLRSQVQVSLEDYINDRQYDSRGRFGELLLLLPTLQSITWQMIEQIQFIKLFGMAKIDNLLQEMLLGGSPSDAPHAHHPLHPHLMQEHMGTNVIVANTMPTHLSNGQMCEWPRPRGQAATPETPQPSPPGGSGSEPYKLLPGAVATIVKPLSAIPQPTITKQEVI
Nuclear respiratory factor 1 (Homo sapiens), sequence (Q16656 whole entry, looked up, the tested form may be a part): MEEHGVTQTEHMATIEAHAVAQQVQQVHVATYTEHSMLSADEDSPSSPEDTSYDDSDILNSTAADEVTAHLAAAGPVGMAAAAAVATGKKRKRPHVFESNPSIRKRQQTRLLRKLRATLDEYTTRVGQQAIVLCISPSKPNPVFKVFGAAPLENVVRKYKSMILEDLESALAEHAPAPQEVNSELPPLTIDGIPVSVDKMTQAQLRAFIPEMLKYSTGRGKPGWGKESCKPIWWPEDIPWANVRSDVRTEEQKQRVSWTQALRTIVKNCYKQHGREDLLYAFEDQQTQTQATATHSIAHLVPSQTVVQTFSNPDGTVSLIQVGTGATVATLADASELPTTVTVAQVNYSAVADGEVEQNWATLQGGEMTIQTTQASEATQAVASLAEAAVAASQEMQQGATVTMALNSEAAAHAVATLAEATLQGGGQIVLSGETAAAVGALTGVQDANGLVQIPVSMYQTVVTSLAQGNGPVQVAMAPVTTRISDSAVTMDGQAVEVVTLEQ
Myc proto-oncogene protein (Homo sapiens), sequence (P01106 whole entry, looked up, the tested form may be a part): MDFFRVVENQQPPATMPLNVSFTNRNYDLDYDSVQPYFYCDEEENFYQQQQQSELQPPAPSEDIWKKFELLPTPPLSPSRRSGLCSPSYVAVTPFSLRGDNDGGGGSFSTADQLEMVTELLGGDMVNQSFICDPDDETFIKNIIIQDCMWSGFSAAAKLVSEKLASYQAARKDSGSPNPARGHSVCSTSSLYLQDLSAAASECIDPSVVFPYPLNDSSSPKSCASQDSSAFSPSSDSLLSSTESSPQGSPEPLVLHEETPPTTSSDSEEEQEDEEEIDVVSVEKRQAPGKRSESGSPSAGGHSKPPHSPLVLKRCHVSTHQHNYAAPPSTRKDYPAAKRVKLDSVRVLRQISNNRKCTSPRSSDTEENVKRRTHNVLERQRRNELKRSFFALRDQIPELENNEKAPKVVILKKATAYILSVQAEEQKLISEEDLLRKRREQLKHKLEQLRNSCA
Nuclear receptor subfamily 4 group A member 2 (Homo sapiens), sequence (P43354 whole entry, looked up): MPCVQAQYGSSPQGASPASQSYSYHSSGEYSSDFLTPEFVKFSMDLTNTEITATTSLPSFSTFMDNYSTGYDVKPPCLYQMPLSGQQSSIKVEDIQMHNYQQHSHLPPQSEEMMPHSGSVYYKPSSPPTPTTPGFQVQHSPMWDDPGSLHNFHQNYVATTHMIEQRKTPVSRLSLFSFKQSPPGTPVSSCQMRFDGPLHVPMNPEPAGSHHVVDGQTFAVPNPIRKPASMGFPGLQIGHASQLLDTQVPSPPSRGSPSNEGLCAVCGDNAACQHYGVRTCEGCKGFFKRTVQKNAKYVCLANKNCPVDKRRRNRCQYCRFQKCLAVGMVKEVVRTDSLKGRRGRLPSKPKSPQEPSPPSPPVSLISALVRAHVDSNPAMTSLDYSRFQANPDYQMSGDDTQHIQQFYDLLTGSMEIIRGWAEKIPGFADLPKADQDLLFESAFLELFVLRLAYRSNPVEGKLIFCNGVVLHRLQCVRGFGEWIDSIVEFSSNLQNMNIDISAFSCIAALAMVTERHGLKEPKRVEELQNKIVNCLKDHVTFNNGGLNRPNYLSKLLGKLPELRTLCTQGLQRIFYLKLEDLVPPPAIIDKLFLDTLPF
Transcriptional activator Myb (Homo sapiens), sequence (P10242 whole entry, looked up): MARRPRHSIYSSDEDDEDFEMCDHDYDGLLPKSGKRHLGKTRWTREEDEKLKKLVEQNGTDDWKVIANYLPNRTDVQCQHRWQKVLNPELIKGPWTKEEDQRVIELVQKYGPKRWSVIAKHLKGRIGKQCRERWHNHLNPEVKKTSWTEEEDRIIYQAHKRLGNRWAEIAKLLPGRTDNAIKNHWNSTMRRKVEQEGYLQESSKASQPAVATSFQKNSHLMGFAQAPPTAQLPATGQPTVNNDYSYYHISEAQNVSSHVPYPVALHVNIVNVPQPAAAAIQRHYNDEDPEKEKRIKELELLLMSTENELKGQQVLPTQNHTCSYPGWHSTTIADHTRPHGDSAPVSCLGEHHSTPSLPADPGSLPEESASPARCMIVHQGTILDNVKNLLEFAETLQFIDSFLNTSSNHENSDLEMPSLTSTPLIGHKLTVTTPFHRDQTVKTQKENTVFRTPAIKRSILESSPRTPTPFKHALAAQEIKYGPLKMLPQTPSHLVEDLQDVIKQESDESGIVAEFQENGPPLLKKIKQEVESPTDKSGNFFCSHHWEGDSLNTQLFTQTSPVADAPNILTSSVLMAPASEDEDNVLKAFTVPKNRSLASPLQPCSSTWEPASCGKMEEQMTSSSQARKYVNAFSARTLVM

C[CH2][Hg][S]c1ccccc1C(=O)O
active: [5] 3.89 µM | [7] 1.58 µM
not listed: [10]
inactive: all other assays above

Nc1ccc(-c2ccccc2)cc1
not listed: [2]
inactive: all other assays above

CN(C)[C@@H]1C(=O)C(C(N)=O)=C(O)[C@@]2(O)C(=O)C3=C(O)c4c(O)ccc(Cl)c4[C@@](C)(O)[C@H]3C[C@@H]12
not listed: [2]
inactive: all other assays above

Clc1cc(C(Cl)(Cl)Cl)cnc1Cl
inactive: [1] | [2] | [5] | [6]
active: [7] 44.8 µM | [8] 55.5 µM | [9] 8560 nM

N#Cc1ccc(Cl)cc1
not listed: [2]
inactive: all other assays above

CCCCS(=O)(=O)Cl
not listed: [3]
inactive: all other assays above

CCOC(=O)Cc1ccccc1
not listed: [2] | [9]
inactive: all other assays above

[Cl][Sn]([c]1ccccc1)([c]1ccccc1)[c]1ccccc1
active: [2] 228 nM | [4] 6.88 nM | [5] 1.53 µM | [6] 216 nM | [7] 0.228 µM | [8] 1.4 µM | [9] 232 nM
inactive: [1] | [3]

Nc1nc(N)nc(Cl)n1
inactive: [1] | [2] | [10] | [6] | [7] | [8]

C=CCCl
not listed: [3] | [4]
inactive: all other assays above

CN(C)C(=S)S
not listed: [9] | [10]
inactive: all other assays above

O=C1C=CC(=O)c2ccccc21
not listed: [2]
inactive: all other assays above

O=C(CCl)NCO
not listed: [3]
inactive: all other assays above

C=CC(F)(C(F)(F)F)C(F)(F)C(F)(F)F (stereo not drawn)
not listed: [4] | [10]
inactive: all other assays above

CCOP(=S)(OCC)OP(=S)(OCC)OCC
not listed: [3] | [9]
inactive: all other assays above

OC(Cc1ccccc1Cl)(Cn1cncn1)C1(Cl)CC1 (stereo not drawn)
not listed: [3]
inactive: all other assays above

N#CS
not listed: [4] | [9] | [10]
inactive: all other assays above

[F][Sn]([c]1ccccc1)([c]1ccccc1)[c]1ccccc1
active: [4] 3.63 nM | [6] 294 nM | [7] 0.312 µM | [8] 2.12 µM | [9] 685 nM
inactive: [1] | [2] | [10]

c1csc(-c2ccc(-c3cccs3)s2)c1
active: [4] 3590 nM
not listed: [3]
inactive: all other assays above

CC(C)N(C(=O)CCl)c1ccccc1
active: [4] 149000 nM | [5] 8.16 µM | [6] 49100 nM | [7] 24.3 µM
inactive: [1] | [3] | [10] | [8]

Cc1cc(Cl)ccc1O
not listed: [3] | [4]
inactive: all other assays above

O=S(=O)(F)C(F)(F)C(F)(F)C(F)(F)C(F)(F)F
not listed: [4] | [5]
inactive: all other assays above

O=C(O)CC(O)(CC(=O)O)C(=O)O
active: [4] 6740 nM
not listed: [8] | [9] | [10]
inactive: all other assays above

Clc1cnc(Oc2ccc(Oc3ncc(Cl)cc3Cl)cc2)c(Cl)c1
not listed: [3] | [10]
inactive: all other assays above

C=CC(=O)[O][Sn]([CH2]CCC)([CH2]CCC)[CH2]CCC
active: [4] 1.09 nM | [7] 0.179 µM
not listed: [3]
inactive: all other assays above

CS(=O)(=O)c1ccc(C(=O)C2C(=O)CCCC2=O)c(Cl)c1COCC(F)(F)F
not listed: [2] | [4] | [8]
inactive: all other assays above

CC(C)(C1CCC(O)CC1)C1CCC(O)CC1 (stereo not drawn)
not listed: [2] | [8] | [10]
inactive: all other assays above

COCC(=O)N(c1c(C)cccc1C)[C@H](C)C(=O)OC
not listed: [2] | [3] | [9]
inactive: all other assays above

Cc1cc(C)cc(C)c1
inactive: [1] | [3] | [10] | [6] | [7] | [9]

From PubChem BioAssay (EPA / NIEHS)
